A selection follows.
aSyn UTR act – Activators via SNCA 5'UTR binding, MLPCN; activity score, % (tested at 7.5 µM), hits read low; 300,000 tested, 7.1% active; AID 1814, 2009; alpha-synuclein 5'UTR reporter, activators screen; in the data active = activity score below about -60%
Active calls of the source: *.

SMILES | aSyn UTR act
CCCc1ccc(-c2cc(C(=O)NCCc3ccc(S(N)(=O)=O)cc3)c3ccccc3n2)cc1 | -115*
Cc1ccc(C(=O)NCc2ccccn2)c(Cl)c1 | -92*
COc1ccc(-c2nn(-c3ccccc3)cc2N)cc1 | -167*
Clc1ccc(-c2nnc(N3CCOCC3)o2)cc1 | -71*
Cc1cc(-c2onc3ccc(Cl)cc23)ccc1O | -91*
Brc1ccccc1OCCCCn1cnc2ccccc21 | -138*
CCOc1ccc(NC(=O)c2ccc3snnc3c2)cc1 | -120*
CCN(CC)S(=O)(=O)c1cc(C(=O)NC2CCCCC2)ccc1C | -111*
CCCS(=O)(=O)c1nc(S(=O)(=O)c2ccc(C)cc2)c(N2CCOCC2)s1 | -62*
c1ccn2c(SCc3cn4ccsc4n3)nnc2c1 | -166*
COc1cccc(-c2cc(=O)c3cc(NC(=O)c4ccccc4)ccc3[nH]2)c1 | 82
Cc1ccccc1OCC(=O)Nc1sc2c(c1C#N)CCC2 | -68*
CCCCN1CCc2c([nH]c3ccc(C)cc23)C1=O | -171*
CC(C)n1cc(NC(=O)c2cc(-c3ccccc3)on2)cn1 | -218*
O=C(NCc1ccccc1F)c1ccc2c(c1)OCCO2 | -80*
Cc1sc2c(c1C)C(=O)NC(c1cccc(O)c1)N2 (stereo unspecified) | -233*
O=C(CCN1C(=O)/C(=C/C=C/c2ccccc2)SC1=S)Nc1nc2ccccc2s1 | -62*
O=C(NCCS(=O)(=O)NCCc1ccccc1)c1ccc2c(c1)OCO2 | -120*
CCC(CC)C(=O)Nc1cccc(C(=O)NCCc2ccccc2)c1 | -64*
C/C(=N\NC(=O)c1nnn(-c2nonc2N)c1C)c1ccc(OCc2ccccc2)cc1 | -67*
COC(=O)c1cc(-c2ccccc2)sc1N | -77*
c1ccc(CN2CCC(Nc3nc(-c4cccnc4)nc4ccccc34)CC2)cc1 | -83*
O=C(c1cc2c(s1)-c1ccccc1OC2)N1CCCC1 | -105*
COCCn1c(-c2ccccc2)cnc1N | -83*
Cc1[nH]c2ccccc2c(=O)c1CN(C)Cc1ccccc1 | -89*
SMILES | aSyn UTR act
COCC1CCN(C(=O)c2ccc3oc(CCCc4ccccc4)nc3c2)C1 (stereo unspecified) | -95*
CC(C)(C)Cc1nnc(NC(=O)CSc2ccccc2)s1 | -137*
Cc1ccc(NC(=O)C2=C(O)c3sccc3N(C)S2(=O)=O)cc1 | -101*
Brc1ccc2ncnc(NCc3ccco3)c2c1 | -64*
c1ccc(-n2ncc3c(NCc4cccnc4)ncnc32)cc1 | -114*
COc1cccc(C(=O)Nc2ccc(F)c(F)c2F)c1 | -170*
Cc1ccc(N/C=C/C(=O)c2cccs2)cc1C | -180*
Cc1cc2cc(OCc3ccccc3)ccc2n1C | -183*
O=C(N/N=C/c1ccc[nH]1)c1ccc(COc2cccc3cccnc23)cc1 | 104
O=C(Nc1ccccc1)c1cnc2ccccc2n1 | -116*
CCOC(=O)N/N=C/c1ccc(N(CC)CC)cc1O | -432*
N#C/C(=C\c1ccco1)Sc1nc2ccccc2s1 | -84*
Cc1nn(-c2nnc(NCc3ccccc3)nn2)c(C)c1Br | -85*
O=C1C(Cl)=C(Nc2ccccc2)C(=O)c2ccccc21 | -190*
O=C(N/N=C/c1ccc(-c2cccc([N+](=O)[O-])c2)o1)c1cccs1 | -118*
Nc1c(-c2ccc(Cl)cc2)cnn1-c1ccccc1 | -180*
COC(=O)c1ccc2nc(NC(=O)COC(=O)CSc3nc(C)cc(C)n3)sc2c1 | -88*
O=C(Oc1ccc(F)cc1C(=O)/C=C/c1cccs1)c1cccc([N+](=O)[O-])c1 | -87*
Cc1ccnc(NC(=O)C2CCN(S(=O)(=O)c3ccc(Cl)c(C(F)(F)F)c3)CC2)c1 | -63*
O=C(Nc1cccc(-c2ccc(N3CCOCC3)nn2)c1)c1ccccc1Cl | -110*
Cc1ccc(NC(=S)NNC(=O)c2ccccc2OC(F)F)cc1 | -87*
COCC(=O)Nc1c(C(=O)Nc2ccccc2OC)oc2ccccc12 | -147*
CC(=O)c1cnc(Nc2ccc(C)cc2)s1 | -122*
C/C(=N\NC(=O)c1cccs1)C(C)(C)C | -94*
O=C(/C=C/c1ccccc1Cl)Nc1cccc(S(=O)(=O)NC2=NCCCCC2)c1 | -82*
SMILES | aSyn UTR act
Cc1ccc2cc(CN(CC3CCCO3)C(=S)Nc3ccccc3)c(=O)[nH]c2c1C (stereo unspecified) | 72
N#Cc1cnn(-c2ncnc3sc(-c4ccccc4)cc23)c1N | -65*
COc1ccc(-c2nn(-c3ccccc3)cc2/C=N/N2C(=O)CSC2=S)cc1 | -83*
CCn1ncc(NC(=S)Nc2ccc3c(c2)OCO3)c1C(N)=O | -180*
O=C(CC1Sc2ccccc2NC1=O)c1ccc(Br)cc1 (stereo unspecified) | -218*
c1ccc(-c2csc(NNC3=NCCCCC3)n2)cc1 | -72*
Cc1ccc(-c2noc(C3CCN(S(C)(=O)=O)CC3)n2)o1 | -67*
Cc1nc(NC(=O)CCc2ccccc2)ccc1Br | -145*
CCc1cc(C(=O)NNC(=S)Nc2ccccc2C)cs1 | -147*
CN1CCN(C(c2ccc(Br)cc2)c2cc(Cl)c3cccnc3c2O)CC1 (stereo unspecified) | 67
CCCCC(=O)Nc1nc2c(s1)COc1ccccc1-2 | -107*
CCOC(=O)C1CCN(C(=O)CCCOc2ccccc2)CC1 | -121*
Cc1ccc(C(=O)Nc2nc3ccccc3[nH]2)cc1 | 68
CCN(CC)CCCNc1nc2ccccc2c2nc(-c3ccncc3)nn12 | -281*
Cc1nc2ccc(NC(=O)Cc3ccccc3F)cc2s1 | -175*
c1ccc(-c2ncc3c(ccc4ccccc43)n2)cc1 | 68
c1ccc(C2CSc3ccccc3N2)cc1 (stereo unspecified) | -196*
CN(C)c1ccc(N/C=C/C(=O)c2ccccc2)cc1 | -65*
COc1ccc2[nH]c(=O)c(CN(c3ccccc3OC)S(=O)(=O)c3ccccc3)cc2c1 | -69*
Nc1nn(-c2ccccc2)c(N)c1N=Nc1ccccc1F | -98*
CCCC1CC(=O)OC1(C)C(=O)CSc1n[nH]c(-c2ccccc2)n1 (stereo unspecified) | -66*
CC(C)Cc1nnc(NC(=O)C23CC4CC(CC(C4)C2)C3)s1 | -103*
COc1ccc(OCCOc2ccc(C)nc2[N+](=O)[O-])cc1 | -106*
Cc1cc(NS(=O)(=O)c2ccc(NC(=O)Nc3ccc4c(c3)OCO4)cc2)no1 | -71*
CCN(CC)c1ccc(/C=N/NC(=O)c2cnccn2)cc1 | -85*
SMILES | aSyn UTR act
O=C(/C=C/c1ccco1)c1ccccc1O | -65*
COc1ccc(N=c2oc3ccccc3cc2C(=O)Nc2ccccn2)cc1OC | -107*
O=C(COc1ccccc1)Nc1cccc(-c2nnc(-c3ccccc3)o2)c1 | -64*
O=C(CSc1ncnc2nc[nH]c12)c1ccccc1 | -87*
COc1ccc(-c2csc(-c3ccc(C(=O)O)cc3)n2)cc1 | -160*
O=C1NC(c2ccccc2)=N/C1=C/c1ccco1 | -270*
Cc1c(C(=O)NCCc2ccccc2)oc2ccccc12 | -69*
CC(C)(C)c1ccc(Oc2ccc(N)cn2)cc1 | 87
CC1CC1C(=O)OCc1cc(=O)n2cc(Br)ccc2n1 (stereo unspecified) | -148*
Cc1ccccc1SCCNC(=O)CCc1ccccc1 | -64*

High-throughput results (PubChem BioAssay)
